Experimental data from PubChem BioAssay AID1159580 (chemical genetic matrix, 2015).
About 2,000 (36%) of roughly 5,500 compounds were called active. Not shown: some 18% with an inconclusive outcome. Rule as the data show it: active = normalized growth mostly below about 0.91 (no sharp cut-off); inconclusive = no clear call, values can overlap the other calls; inactive = mostly above about 0.92. The list shows a part of the results.

Assay: chemical genetic growth profiling, strain panel (AID 1159580);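 also: tested at 20 µM; growth read once vehicle control cultures reached saturation at 30 °C; 1 = growth at the plate median or of vehicle wells; lower values mean less growth of the strain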
Conditions: S. cerevisiae deletion strains, growth OD

Measured: normalized growth

O=C(O)c1ccccc1Nc1cccc(OCc2ccc3ccccc3n2)c1
inactive: locus YAL013W, strain DEP1, hits give low values 0.996 | locus YAL040C, strain CLN3, hits give low values 0.932 | locus YCL061C, strain MRC1 (second series), hits give low values 0.997 | locus YDR150W, strain NUM1, hits give low values 1 | locus YDR363W, strain ESC2, hits give low values 1 | locus YER002W, strain NOP16, hits give low values 1.01 | locus YGR078C, strain PAC10, hits give low values 0.967 | locus YHR030C, strain SLT2, hits give low values 1.03 | locus YHR079C, strain IRE1, hits give low values 1.03 | locus YJL095W, strain BCK1, hits give low values 1.05 | locus YJR066W, strain TOR1, hits give low values 0.968 | locus YJR075W, strain HOC1, hits give low values 1.01 | locus YLR113W, strain HOG1, hits give low values 1.01 | locus YMR263W, strain SAP30, hits give low values 0.999 | locus YMR307W, strain GAS1, hits give low values 1.04 | locus YNL128W, strain TEP1, hits give low values 0.957 | locus YNL153C, strain GIM3, hits give low values 1.04 | locus YNL175C, strain NOP13, hits give low values 0.94 | locus YNL183C, strain NPR1, hits give low values 0.981 | locus YNL197C, strain WHI3, hits give low values 0.934 | locus YNL224C, strain SQS1, hits give low values 0.95 | locus YNL322C, strain KRE1, hits give low values 1.02 | locus YOR083W, strain WHI5 (second series), hits give low values 0.959 | locus YOR231W, strain MKK1, hits give low values 1.02 | locus YPL241C, strain CIN2, hits give low values 0.989 | locus YPL256C, strain CLN2, hits give low values 1.02
